Measurements from PubChem BioAssay (EPA / NIEHS).
Several values for one entry are separate records, joined by “and”; a condition that tells them apart may be missing. Equal values may be shown once. Results filed as inconclusive are left out. A structure can be active in one record and inactive in another. Activity calls are given as the source filed them. The calls were made as follows, unless noted: active = hit-call score of the fitted dose curve at least 0.9, where 1 is the maximum; inconclusive = response in the unintended direction; inactive = score below 0.9.

Tests used:
[1] = read-out: xenobiotic metabolism (CYP1A2), CYP1A2 (gene 1544); test: CLD_CYP1A2_6hr: CellzDirect (CLD) Gene Expression Assay for xenobiotic metabolism (CYP1A2) at 6 hours (AID 2283663);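 as to AC50: potency is for induction meaning a rise in mRNA above DMSO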
Outline: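 mRNA levels quantified by quantitative nuclease protection assay with chemiluminescence, 6 h after dosing human primary hepatocyte cultures (two donors) across several concentrations, vehicle 0.2% DMSO. Induction fitted upward versus DMSO; phase-contrast cytotoxicity annotated.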

[2] = Tanguay_ZF_120hpf_TR_legacy: (Legacy) Oregon State University Tanguay Lab 120 Hour Post-fertilization zebrafish Assay for Touch Response (AID 2283667)
Outline: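 Readout is presence or absence of touch response in 120 hpf zebrafish larvae, assessed by brightfield observation after continuous static exposure at 28C. Final vehicle was 0.64% (vol/vol) DMSO.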

[3] = CLD_ACTIN_24hr: CellzDirect (CLD) Gene Expression Assay for Baseline Control (Actin) at 24 hours (AID 2283670)
Outline: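 This 24 h qNPA (S1 nuclease protection, chemiluminescence) actin transcript readout in cultured human liver primary cells serves as baseline control. Signal is fitted upward relative to 0.2% DMSO; chemicals tested at multiple concentrations across two donor preparations.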

[4] = read-out: glucuronosyltransferase (UGT1A1), UGT1A1 (gene 54658); test: CLD_UGT1A1_6hr: CellzDirect (CLD) Gene Expression Assay for glucuronosyltransferase (UGT1A1) at 6 hours (AID 2283672)
Outline: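 UGT1A1 mRNA induction, read by quantitative nuclease protection assay, 6 h after dosing primary human hepatocytes (two donors, 0.2% DMSO vehicle). Gain of signal fitted relative to vehicle.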

[5] = read-out: xenobiotic metabolism (CYP1A1), CYP1A1 (gene 1543); test: CLD_CYP1A1_24hr: CellzDirect (CLD) Gene Expression Assay for xenobiotic metabolism (CYP1A1) at 24 hours (AID 2283673);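 also: CYP1A1 mRNA level by quantitative nuclease protection with chemiluminescence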
Outline: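 Transcript levels were read at 24 h by qNPA chemiluminescence in human liver primary cells. Cells got daily fresh dosing at multiple concentrations (vehicle 0.2% DMSO). Induction fitted upward against DMSO; phase-contrast cytotoxicity annotated.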

[6] = read-out: ABC Transporter (ABCB11), ABCB11 (gene 8647); test: CLD_ABCB11_6hr: CellzDirect (CLD) Gene Expression Assay for ABC Transporter (ABCB11) at 6 hours (AID 2283675);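 also: hits raise ABCB11 mRNA level so AC50 marks induction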
Outline: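 Read-out was ABCB11 mRNA gain of signal by quantitative nuclease protection assay, relative to 0.2% DMSO vehicle, 6 h post-dose. Cells were primary human hepatocytes from two donors, treated across multiple concentrations; phase-contrast cytotoxicity noted yes/no.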

[7] = read-out: Cytochrome P450 2B6 (Homo sapiens) (UniProt P20813); test: CLD_CYP2B6_6hr: CellzDirect (CLD) Gene Expression Assay for xenobiotic metabolism (CYP2B6) at 6 hours (AID 2283677);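 also: actives raise CYP2B6 transcript above DMSO baseline so AC50 marks an inducer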
Outline: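 CYP2B6 transcript levels, read by chemiluminescent qNPA, were fitted for increase versus DMSO baseline; cultured human liver hepatocytes from two donor preparations were harvested 6 h after exposure to test chemicals at multiple concentrations.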

[8] = CCTE_Padilla_ZF_144hpf_TERATOSCORE: (Legacy) CCTE's 144 Hour Post-fertilization zebrafish Assay Teratoscore, Padilla Lab (AID 2283679; active = hit-call score of the fitted dose curve at least 0.9, where 1 is the maximum; inactive = score below 0.9;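 as to AC50: zebrafish embryos with chorions exposed by immersion from 6-8 hpf to 5 dpf with daily renewal; teratogenicity score from eye scoring of death hatching and malformations at 144 hpf; higher score means more developmental defects relative to DMSO baseline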)
Outline: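 Larvae scored by eye at 144 hpf for death, hatching and malformations after a day in clean Hanks'. Before that, daily-renewed exposure at 80 uM (0.4% DMSO, 26C) from roughly 6-8 hpf through 5 dpf, 4 embryos per chemical.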

[9] = read-out: Cytochrome P450 3A4 (Homo sapiens) (UniProt P08684); test: CLD_CYP3A4_6hr: CellzDirect (CLD) Gene Expression Assay for xenobiotic metabolism (CYP3A4) at 6 hours (AID 2283680)
Outline: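 CYP3A4 mRNA induction, 6 h after dosing of cultured primary human hepatocytes from two donors, read by quantitative nuclease protection (qNPA, chemiluminescence). Vehicle 0.2% DMSO as baseline; morphology-based cytotoxicity annotated yes/no.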

[10] = read-out: HMG-CoA synthase (HMGCS2), HMGCS2 (gene 3158); test: CLD_HMGCS2_6hr: CellzDirect (CLD) Gene Expression Assay for HMG-CoA synthase (HMGCS2) at 6 hours (AID 2283682);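 also: actives raise HMGCS2 transcript above the 0.2% DMSO vehicle baseline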
Outline: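 HMGCS2 transcript induction read by quantitative nuclease protection with chemiluminescence, 6 h after dosing of primary human hepatocytes. Baseline was 0.2% DMSO vehicle; phase-contrast morphology gave a yes/no cytotoxicity annotation.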

[11] = read-out: ABC Transporter (ABCB1), ABCB1 (gene 5243); test: CLD_ABCB1_24hr: CellzDirect (CLD) Gene Expression Assay for ABC Transporter (ABCB1) at 24 hours (AID 2283684);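 as to AC50: potency for increase in ABCB1 mRNA relative to DMSO vehicle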
Outline: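 ABCB1 mRNA induction versus 0.2% DMSO vehicle was read by qNPA chemiluminescence at 24 h. Cultured human hepatocytes from two donor preparations received daily fresh dosing, and phase-contrast cytotoxicity calls were annotated alongside the data.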

[12] = system: Thyroperoxidase (TPO), gene 54314; test: CCTE_Simmons_AUR_rTPO: CCTE's Amplex UltraRed Assay for Thyroperoxidase (TPO) Inhibition, Simmons Lab (AID 2283662);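 as to AC50: potency for loss of signal meaning inhibition of peroxidase activity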
Outline: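 Cell-free peroxidase activity assay using rat thyroid gland microsomes with excess H2O2 (300 uM) and 25 uM Amplex UltraRed. Compounds tested from 5 nM to 87.5 uM; fluorescence measured after 30 min at 37C, analysed relative to DMSO baseline.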

[13] = CCTE_Simmons_CellTiterGLO_HEK293T: Viability Assessment in CCTE's Assays for Thyroperoxidase (TPO) Inhibition, Simmons Lab (AID 2283665);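 as to AC50: cells exposed to compound for 24 h before readout; actives reduce ATP signal below DMSO vehicle meaning cytotoxicity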
Outline: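 Cells were seeded overnight, then exposed to an eight-point series up to 87.5 uM final for 24 hours. CellTiter-Glo reagent was added and luminescence read after 20 min, giving ATP-based viability versus DMSO.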

[14] = CLD_ACTIN_6hr: CellzDirect (CLD) Gene Expression Assay for Baseline Control (Actin) at 6 hours (AID 2283676);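 also: active means increased actin mRNA relative to DMSO vehicle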
Outline: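 Baseline actin transcript level measured by qNPA (S1 nuclease protection, chemiluminescence) in human hepatocyte cultures 6 h after chemical exposure; 0.2% DMSO vehicle as reference, cytotoxicity noted from morphology.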

[15] = read-out: xenobiotic metabolism (CYP1A2), CYP1A2 (gene 1544); test: CLD_CYP1A2_24hr: CellzDirect (CLD) Gene Expression Assay for xenobiotic metabolism (CYP1A2) at 24 hours (AID 2283683)
Outline: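 CYP1A2 mRNA induction measured by quantitative nuclease protection (chemiluminescent) in human primary hepatocytes 24 h after multi-concentration chemical dosing with daily fresh solutions. DMSO (0.2%) baseline; positive-direction fitting; morphology-based cytotoxicity noted.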

[16] = read-out: organic anion transporter (SLCO1B1), SLCO1B1 (gene 10599); test: CLD_SLCO1B1_6hr: CellzDirect (CLD) Gene Expression Assay for organic anion transporter (SLCO1B1) at 6 hours (AID 2283668);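 also: active means mRNA induction above DMSO baseline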
Outline: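 SLCO1B1 mRNA induction measured 6 h after dosing by quantitative nuclease protection with chemiluminescent read-out, in human primary hepatocyte cultures given chemicals at several concentrations (vehicle 0.2% DMSO). Increase over DMSO baseline fitted; morphology-based cytotoxicity annotated yes/no.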

[17] = read-out: alkyl and aryl transferase (GSTA2), GSTA2 (gene 2939); test: CLD_GSTA2_6hr: CellzDirect (CLD) Gene Expression Assay for alkyl and aryl transferase (GSTA2) at 6 hours (AID 2283666)
Outline: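 GSTA2 transcript induction at 6 h, quantified by nuclease protection (qNPA) with chemiluminescent detection, in human liver primary hepatocytes exposed to several compound concentrations with 0.2% DMSO as baseline; phase-contrast morphology annotated apparent cytotoxicity.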

[18] = read-out: Cytochrome P450 (CYP24A1_1), CYP24A1 (gene 1591); test: LTEA_HepaRG_CYP24A1_1: Life Technologies and Expression Analysis (LTEA) Assay for Cytochrome P450 (CYP24A1_1) using HepaRG (AID 2283671; active = hit-call score of the fitted dose curve at least 0.9, where 1 is the maximum; inactive = score below 0.9); conditions: mRNA level, 48 h; actives raise or lower the signal
Outline: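 Cultures of human HepaRG were treated in duplicate for 48 h (0.5% DMSO vehicle, highest dose 100 uM). CYP24A1 mRNA by qRT-PCR, normalized to ACTB, GAPDH, POLR2A.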

[19] = read-out: Glyceraldehyde-3-phosphate dehydrogenase (Homo sapiens) (UniProt P04406); test: CLD_GAPDH_6hr: CellzDirect (CLD) Gene Expression Assay for Baseline Control (Glyceraldehyde 3-phosphate dehydrogenase) at 6 hours (AID 2283681);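 also: active means increased signal relative to DMSO vehicle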
Outline: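 GAPDH baseline-control readout from qNPA (S1 nuclease digestion, probe hybridization, chemiluminescence) in lysates of cultured human hepatocytes harvested 6 h post-dosing. Chemicals tested at multiple concentrations versus 0.2% DMSO vehicle; microscopy-based cytotoxicity flagged yes/no.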

Measured: AC50

Sequence of Cytochrome P450 3A4 (Homo sapiens) (P08684 whole entry, looked up): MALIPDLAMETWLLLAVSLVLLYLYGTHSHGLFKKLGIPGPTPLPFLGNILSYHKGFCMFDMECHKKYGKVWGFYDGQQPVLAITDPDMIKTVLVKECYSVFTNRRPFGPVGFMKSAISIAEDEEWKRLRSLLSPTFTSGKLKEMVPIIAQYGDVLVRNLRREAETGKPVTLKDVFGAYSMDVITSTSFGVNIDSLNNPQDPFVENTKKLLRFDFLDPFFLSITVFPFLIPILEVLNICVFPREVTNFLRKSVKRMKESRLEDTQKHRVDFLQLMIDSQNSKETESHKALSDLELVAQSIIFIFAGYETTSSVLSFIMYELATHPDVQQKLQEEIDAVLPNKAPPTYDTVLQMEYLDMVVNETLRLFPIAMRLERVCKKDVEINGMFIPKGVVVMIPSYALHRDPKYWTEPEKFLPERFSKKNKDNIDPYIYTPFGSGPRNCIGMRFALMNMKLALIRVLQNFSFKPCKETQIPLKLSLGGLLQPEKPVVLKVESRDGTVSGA
Sequence of Glyceraldehyde-3-phosphate dehydrogenase (Homo sapiens) (P04406 whole entry, looked up): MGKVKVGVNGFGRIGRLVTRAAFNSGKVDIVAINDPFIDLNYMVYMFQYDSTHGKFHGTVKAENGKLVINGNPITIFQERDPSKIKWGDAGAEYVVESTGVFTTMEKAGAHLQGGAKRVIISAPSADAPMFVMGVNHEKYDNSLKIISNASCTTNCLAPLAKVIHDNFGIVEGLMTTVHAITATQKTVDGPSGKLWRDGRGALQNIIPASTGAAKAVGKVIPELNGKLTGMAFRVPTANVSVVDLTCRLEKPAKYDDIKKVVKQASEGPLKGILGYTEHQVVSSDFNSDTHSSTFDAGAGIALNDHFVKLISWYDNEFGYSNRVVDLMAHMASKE

COc1cccc(C(=O)NN(C(=O)c2cc(C)cc(C)c2)C(C)(C)C)c1C
active: [5] 36400 nM | [7] 1290 nM | [9] 886 nM
inactive: [1] | [2] | [3] | [4] | [6] | [8] | [10] | [11]

CN(C)[C@@H]1C(=O)C(C(N)=O)=C(O)[C@@]2(O)C(=O)C3=C(O)c4c(O)cccc4[C@@](C)(O)[C@H]3[C@H](O)[C@@H]12
active: [12] 17.5 µM and 10.5 µM and 15.5 µM | [13] 5.47 µM and 53.8 µM
inactive: [1] | [13] | [2] | [3] | [4] | [14] | [7] | [8] | [10] | [15]

C#CCC1=C(C)C(OC(=O)C2C(C=C(C)C)C2(C)C)CC1=O (stereo unspecified)
active: [12] 40.2 µM | [7] 1080 nM | [8] 2760 nM | [9] 2840 nM
inactive: [1] | [2] | [16] | [4] | [6] | [14] | [10] | [11]

CC1=NNC(=O)N(/N=C/c2cccnc2)C1
active: [8] 46400 nM
inactive: [1] | [2] | [16] | [4] | [6] | [14] | [7] | [10] | [11]

CCOP(=S)(Oc1cnc(C(C)(C)C)nc1)OC(C)C (stereo unspecified)
active: [12] 36.2 µM | [13] 31.4 µM | [5] 7480 nM | [6] 27400 nM | [7] 470 nM | [8] 16800 nM | [9] 1890 nM
not listed: [3] | [10] | [15] | [19]
inactive: all other assays above

Cc1ccn2nc(S(=O)(=O)Nc3c(F)cccc3F)nc2n1
inactive: [1] | [2] | [16] | [3] | [4] | [7] | [8] | [9] | [11]

O=c1ccc(=O)[nH][nH]1
not listed: [5] | [7] | [14] | [15] | [17] | [18]
inactive: all other assays above

CCCOCC(=Nc1ccc(Cl)cc1C(F)(F)F)n1ccnc1
active: [1] 1890 nM | [13] 21.3 µM | [7] 1150 nM | [8] 2070 nM | [15] 1890 nM | [11] 32000 nM
not listed: [3] | [5] | [17] | [18] | [19]
inactive: all other assays above
